# Laboratory results from PubChem BioAssay (NCATS).
# Several values for one entry are separate records, joined by “and”; a condition that tells them apart may be missing. Equal values may be shown once. Records with an inconclusive call do not appear. Activity calls are given as the source filed them. Unless noted, calls come from the whole dose curve; as a rule, active = well fitted curve in the direction sought with a large enough effect; inconclusive = small, poorly fitted or top-dose-only effect, or another doubt; inactive = no such curve, though single readings can be large; an effect the other way counts as inactive or inconclusive.
# Key:
# [1] = target: Tyrosine-protein kinase Yes (Homo sapiens) (UniProt P07947); assay: qHTS for small molecule inhibitors of Yes1 kinase: Primary Screen (AID 686947);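 note: plate controls were DMSO with enzyme for no effect and no-enzyme DMSO wells for full effect; nearly all actives have a fitted effect of over 60% in size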
# Tyrosine-protein kinase Yes (Homo sapiens), sequence (P07947 whole entry, looked up): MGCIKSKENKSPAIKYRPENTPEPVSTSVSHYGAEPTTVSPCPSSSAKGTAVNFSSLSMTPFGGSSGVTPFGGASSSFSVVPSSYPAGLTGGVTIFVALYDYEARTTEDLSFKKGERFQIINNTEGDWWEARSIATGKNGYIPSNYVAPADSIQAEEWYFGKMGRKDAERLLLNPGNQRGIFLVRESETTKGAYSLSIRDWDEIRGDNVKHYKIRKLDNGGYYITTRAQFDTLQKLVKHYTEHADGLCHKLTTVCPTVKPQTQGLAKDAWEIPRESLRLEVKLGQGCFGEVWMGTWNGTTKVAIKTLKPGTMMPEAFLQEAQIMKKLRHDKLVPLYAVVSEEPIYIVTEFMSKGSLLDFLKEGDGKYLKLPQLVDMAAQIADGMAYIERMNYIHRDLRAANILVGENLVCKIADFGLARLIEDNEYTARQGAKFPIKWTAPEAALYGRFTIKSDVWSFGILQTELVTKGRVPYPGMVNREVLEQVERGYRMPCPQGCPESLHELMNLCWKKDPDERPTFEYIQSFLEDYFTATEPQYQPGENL
# Summary of the method: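 ADP-Glo luminescence readout; final 4 nM Yes1, 0.1 mM ATP, 0.3 mg/mL poly(E4Y), Tris pH 7.5, MgCl2, DTT, Brij-35. 20 min compound preincubation, 60 min reaction at RT. Normalized to DMSO wells with and without enzyme.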
# [2] = qHTS for small molecule inhibitors of Yes1 kinase: Counter Assay (AID 686950);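 note: no kinase present so only ADP-Glo detection of a fixed ADP amount is tested; luminescence from ADP-Glo reporting ADP in a fixed ATP and ADP mixture; 0% = DMSO wells with ATP plus ADP and -100% = ATP-only wells without ADP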
# Summary of the method: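 Enzyme-free ADP-Glo interference check: compounds were preincubated 20 min in buffer, then an ATP/ADP mix (0.08 mM ATP, 0.02 mM ADP final) was added for 60 min at room temperature before two-step ADP-Glo luminescence detection.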
# [3] = qHTS Assay for Identifying Gametocytocidal Compounds (AID 743244); note: potency is the fitted concentration of half-maximal effect;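 for max response: % is set by controls: 0 for no effect and ±100 for the full control effect; actives lower the fluorescent signal which means gametocytes are killed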; details: P. falciparum 3D7 stage III-V gametocytes, alamarBlue, 72 h; max response: stronger effect = lower value
# Summary of the method: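 Stage III-V P. falciparum 3D7 gametocytes, 20,000 per well, were exposed to compounds for 72 h at 37C, 5% CO2. AlamarBlue was then added for 24 h and viability was read as fluorescence at Ex 525/Em 598 nm.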
# [4] = qHTS profiling for inhibitors of Plasmodium falciparum (3D7) proliferation (AID 743322; call rule not given here;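 note: infected erythrocytes exposed to compound for 72 h before lysis; 100% = DMSO vehicle wells and 0% = 0.29 µM artemisinin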); details: P. falciparum 3D7 proliferation; at 28.7 µM (top of the series)
# Summary of the method: (§1)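 Erythrocytes infected with P. falciparum (0.3% parasitemia, 2.5% hematocrit) incubated with compounds 72 h at 37 C, 5% CO2. Lysis with saponin/Triton buffer containing SYBR Green I, overnight at room temperature in the dark; DNA fluorescence (485/535 nm) normalised to 0.29 uM artemisinin and DMSO.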
# [5] = qHTS profiling for inhibitors of Plasmodium falciparum (DD2) proliferation (AID 743323; call rule not given here); details: lower = more inhibition; at 28.7 µM (top of the series)
# Summary of the method: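 Parasite DNA quantified by SYBR Green fluorescence (ex 485, em 535 nm) after saponin/Triton lysis and overnight dark incubation. Cultures: 0.3% parasitemia, 2.5% hematocrit, 72 h, 37 C; data scaled between DMSO and 0.29 uM artemisinin.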
# [6] = qHTS profiling of the MIPE4 collection as inhibitors of Plasmodium falciparum (3D7) proliferation (AID 743344; call rule not given here;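 note: scaled between DMSO vehicle wells and 0.29 µM artemisinin as full inhibition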); details: P. falciparum 3D7 in erythrocytes, SYBR Green DNA fluorescence, 72 h; at 28.5 µM (top of the series) unless noted
# Summary of the method: as §1
# [7] = qHTS assay for small molecule agonists of the antioxidant response element (ARE) signaling pathway measured by Nrf2-dependant transcriptional activity (AID 720636; active = well fitted curve in the direction sought with a large enough effect in the repeat runs; an effect the other way counts as inactive or inconclusive; note: % of control where 0% means no effect)
# Summary of the method: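 ARE-luc HepG2 cells carrying an Nrf2-responsive luciferase reporter were plated in medium with 1% dialyzed FBS, left 6 hr at 37 C to attach, then exposed to compound for 16 hr. Luciferase luminescence was read after ONE-Glo addition.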
# [8] = qHTS assay for small molecule antagonists of the retinoid-related orphan receptor gamma (ROR-gamma) signaling pathway - cell viability counter screen (AID 720652; active = well fitted curve in the direction sought with a large enough effect in the repeat runs; an effect the other way counts as inactive or inconclusive;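 note: compound exposure lasted 16 hr before ATP read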; note: potency is the fitted concentration of half-maximal effect)
# Summary of the method: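 Cytotoxicity is quantified via intracellular ATP (CellTiter-Glo luminescence) in doxycycline-induced CHO ROR response element-luciferase reporter cells treated with compound for 16 hr at 37 C, 5% CO2.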
# [9] = qHTS assay for small molecule agonists of the antioxidant response element (ARE) signaling pathway measured by Nrf2-dependant transcriptional activity - cell viability counter screen (AID 720653; active = well fitted curve in the direction sought with a large enough effect in the repeat runs; an effect the other way counts as inactive or inconclusive; note: potency is the fitted concentration of half-maximal effect; for max response: % is set by controls: 0 for no effect and ±100 for the full control effect); details: ARE-bla HepG2 viability, CellTiter-Glo ATP luminescence, 16 h; max response: stronger effect = lower value
# Summary of the method: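 ARE-bla HepG2 cells (2,000/well) rested 5 hrs at 37C/5% CO2, then exposed to compounds in DMSO for 16 hrs. Viability was read in the same wells as intracellular ATP by luminescence, 30 min at room temperature after reagent addition.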
# [10] = qHTS assay for cell viability of HEK293 cells (AID 743288); details: ATP luminescence (CellTiter-Glo), 18 h; max response: stronger effect = lower value; note: nearly all actives have a fitted effect of over 50% in size; note: potency is the fitted concentration of half-maximal effect; for max response: % is set by controls: 0 for no effect and ±100 for the full control effect
# Summary of the method: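 The Tox21 protocol used parental HEK293 cells treated for 18 h at 37 C with compounds delivered by pintool; ATP-coupled luminescence after 30 min at room temperature gave viability.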
# [11] = qHTS assay for cell viability of the p53RE-bla HCT-116 cell line (AID 743292); note: nearly all actives have a fitted effect of over 55% in size; note: potency is the fitted concentration of half-maximal effect
# Summary of the method: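 CellSensor p53RE-bla HCT-116 cells, 4,000/well, preincubated 5 h at 37 C, then exposed to compounds in DMSO for 16 h at 37 C. Viability read as CellTiter-Glo luminescence (intracellular ATP) after 30 min at room temperature.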
# [12] = qHTS for compounds that reverse cellular toxicity of Amyloid beta (A-beta) peptide in yeast: LOPAC Validation Assay (AID 720559);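 note: plate controls were DMSO for no effect and equimolar ferric chloride plus clioquinol rescue for full effect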
# Summary of the method: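 Activity is expressed relative to DMSO and an equimolar ferric chloride/clioquinol mix. Compounds were pinned into medium with A-beta-expressing yeast, grown 48 hr at 30 C, then read by absorbance at 600 nm.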
# [13] = qHTS for Activators of Parkin Expression: LOPAC Validation Assay (FLuc Reporter) (AID 720573;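 note: 0% = DMSO and 100% = positive control compounds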)
# Summary of the method: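 A neuronal cell line harbouring FLuc and NLuc reporters behind the Parkin promoter was exposed to compounds for 24 h. Firefly luciferase signal, measured after 10 min with detection reagent, was scaled to DMSO and positive-control wells.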
# [14] = target: T1, Hexokinase-4 (Homo sapiens) + Glucokinase regulatory protein (Homo sapiens) (UniProt P35557+Q14397); assay: qHTS assay for inhibitors of recombinant human GCK-GKRP interaction: Diaphorase-coupled assay (AID 743205)
# T1 sequence (P35557 whole entry, looked up): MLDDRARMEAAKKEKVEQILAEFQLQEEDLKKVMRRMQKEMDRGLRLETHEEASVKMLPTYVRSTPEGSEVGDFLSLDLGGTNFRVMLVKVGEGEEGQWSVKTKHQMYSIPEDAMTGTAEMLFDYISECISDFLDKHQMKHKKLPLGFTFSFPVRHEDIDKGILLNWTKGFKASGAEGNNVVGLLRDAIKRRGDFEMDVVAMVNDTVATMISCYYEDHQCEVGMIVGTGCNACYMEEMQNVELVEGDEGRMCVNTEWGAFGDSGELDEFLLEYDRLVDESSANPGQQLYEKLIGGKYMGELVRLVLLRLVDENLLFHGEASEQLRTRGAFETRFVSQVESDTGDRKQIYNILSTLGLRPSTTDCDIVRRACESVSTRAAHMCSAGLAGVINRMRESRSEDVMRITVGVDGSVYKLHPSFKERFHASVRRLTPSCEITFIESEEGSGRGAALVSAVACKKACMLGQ
# T1 sequence (Q14397 whole entry, looked up): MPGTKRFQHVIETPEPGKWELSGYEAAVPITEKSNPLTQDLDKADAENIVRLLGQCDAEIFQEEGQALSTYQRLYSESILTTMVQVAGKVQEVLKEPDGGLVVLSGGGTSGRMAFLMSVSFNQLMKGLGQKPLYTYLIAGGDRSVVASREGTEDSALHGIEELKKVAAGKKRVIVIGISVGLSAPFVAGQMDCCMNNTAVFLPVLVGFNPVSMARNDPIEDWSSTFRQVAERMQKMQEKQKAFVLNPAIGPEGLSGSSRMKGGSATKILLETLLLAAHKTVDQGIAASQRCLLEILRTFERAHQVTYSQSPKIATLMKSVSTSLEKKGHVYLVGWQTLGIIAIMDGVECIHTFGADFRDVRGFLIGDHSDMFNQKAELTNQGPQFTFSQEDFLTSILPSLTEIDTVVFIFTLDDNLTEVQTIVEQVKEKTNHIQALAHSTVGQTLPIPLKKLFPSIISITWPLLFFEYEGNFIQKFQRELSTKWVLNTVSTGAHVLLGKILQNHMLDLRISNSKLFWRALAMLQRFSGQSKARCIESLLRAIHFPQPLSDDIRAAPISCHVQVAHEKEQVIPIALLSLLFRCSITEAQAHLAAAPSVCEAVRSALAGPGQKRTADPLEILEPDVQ
# Summary of the method: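 Inhibitors of the GCK–GKRP complex relieve GKRP suppression of GCK, detected through a G6PDH–diaphorase cascade reducing resazurin. Human GST-GCK and FLAG-GKRP are used at 10 nM with 5 mM glucose and 0.4 mM ATP.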
# [15] = target: T1, Hexokinase-4 (Homo sapiens) + Glucokinase regulatory protein (Homo sapiens); assay: qHTS assay for inhibitors of recombinant human GCK-GKRP interaction: ADP-Glo assay (AID 743206);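 note: plate controls were DMSO plus enzyme for no effect and no enzyme for full effect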
# Summary of the method: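 GST-GCK and FLAG-GKRP (15 nM each in the dispensed mix, with 2 uM S6P) react with 0.4 mM ATP and 5 mM glucose (final) in Hepes pH 7.6 for 60 min at room temperature. ADP is measured by ADP-Glo luminescence.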
# [16] = target: T1, Hexokinase-4 (Homo sapiens) + Glucokinase regulatory protein (Homo sapiens); assay: qHTS assay for inhibitors of recombinant human GCK-GKRP interaction: HTRF assay (AID 743207);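 note: 0% = DMSO with GCK present and -100% = DMSO wells lacking GCK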
# Summary of the method: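 Steps: dispense GCK–GKRP complex (5 nM each, GST- and FLAG-tagged) with 2 uM S6P; pin in compounds; add XL665/Eu-cryptate-labelled antibodies; incubate 60 min at room temperature; read time-resolved FRET at 665 and 615 nm.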
# [17] = target: Arylsulfatase A (Homo sapiens) (UniProt P15289); assay: qHTS screen for enhancers of Arylsulfatase A (ASA1): LOPAC Validation Assay (AID 720538); details: outcome: dose series up to 57.5 µM
# Arylsulfatase A (Homo sapiens), sequence (P15289 whole entry, looked up): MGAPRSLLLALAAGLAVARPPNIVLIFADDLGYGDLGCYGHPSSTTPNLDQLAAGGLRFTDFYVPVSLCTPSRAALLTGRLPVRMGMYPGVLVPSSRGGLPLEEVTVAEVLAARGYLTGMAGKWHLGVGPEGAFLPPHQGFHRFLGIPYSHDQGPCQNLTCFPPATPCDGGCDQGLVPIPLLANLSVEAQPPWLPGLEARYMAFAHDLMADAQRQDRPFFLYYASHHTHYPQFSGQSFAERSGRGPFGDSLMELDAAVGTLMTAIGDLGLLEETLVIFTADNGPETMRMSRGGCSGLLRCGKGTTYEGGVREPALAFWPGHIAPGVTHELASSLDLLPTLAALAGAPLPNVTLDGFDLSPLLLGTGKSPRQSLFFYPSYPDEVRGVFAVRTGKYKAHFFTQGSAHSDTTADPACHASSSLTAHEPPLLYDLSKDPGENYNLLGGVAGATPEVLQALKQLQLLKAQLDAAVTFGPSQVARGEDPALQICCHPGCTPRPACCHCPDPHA
# Summary of the method: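 First, ASA-I179S fibroblasts from an MLD patient adhered for 6 hrs. Next, compounds were added for 48h. Then pNCS substrate (0.5mM final) with lysis buffer reacted 14h at room temperature before NaOH stop and fluorescence measurement.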
# [18] = qHTS profiling for inhibitors of Plasmodium falciparum (HB3) proliferation (AID 743324); details: Plasmodium falciparum HB3 blood-stage proliferation; at 28.7 µM (top of the series);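 note: 100% = DMSO vehicle wells and 0% = artemisinin-treated control wells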
# Summary of the method: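 P. falciparum HB3 grown in erythrocytes (0.3% parasitemia, 2.5% hematocrit final) with compound for 72 h at 37 C, 5% CO2. Parasite DNA detected by SYBR Green after saponin/triton lysis overnight; normalized to 0.29 uM artemisinin and DMSO.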
smiles,measurement,setting,value
COc1cc([C@@H]2c3cc4c(cc3[C@H](O)[C@H]3COC(=O)[C@H]23)OCO4)cc(OC)c1OC,outcome,[1],inactive
same,outcome,[2],inactive
COc1cc2c(Nc3ccc(Br)cc3F)ncnc2cc1OCC1CCN(C)CC1,outcome,[2],inactive
same,Potency,[3],9.35 µM (active) and 5.62 µM (active)
same,remaining parasite growth % (stronger effect = lower value),[4],-1.51%
same,"activity, percent of control",[5],3.65%
same,"parasite growth, % of DMSO control",[6],5.79%
O=C(N[C@H](CO)[C@H](O)c1ccc([N+](=O)[O-])cc1)C(Cl)Cl,outcome,[7],inactive
same,Potency,[8],inactive
same,max response,[9],3.1% (inactive) and 1.36% (inactive)
same,max response,[3],-4.26% (inactive) and -6.91% (inactive)
same,max response,[10],-6.51% (inactive) and -1.46% (inactive)
same,Potency,[11],inactive
same,"parasite growth, % of DMSO control",[6],94.4%
N=C(N)c1ccc(OCCCCCOc2ccc(C(=N)N)cc2)cc1,outcome,[7],inactive
same,Potency,[8],inactive
same,max response,[9],-9.35% (inactive) and -16.5% (inactive)
same,Potency,[3],6.31 µM (active)
same,max response,[10],-23.8% (inactive) and -12.7% (inactive)
same,Potency,[11],inactive
same,"parasite growth, % of DMSO control",[6],5.02%
NC(=O)c1ccc2[nH]ccc2c1,outcome,[12],inactive
same,outcome,[13],inactive
same,outcome,[14],inactive
same,outcome,[15],inactive
same,outcome,[16],inactive
same,max response,[3],11.4% (inactive)
same,"parasite growth, % of DMSO control",[6],98%
O=C(O)c1cc(=O)[nH]c(=O)[nH]1,outcome,[7],inactive
same,Potency,[8],inactive
same,max response,[9],16.2% (inactive)
same,max response,[3],-0.993% (inactive)
same,max response,[10],-10.9% (inactive)
same,Potency,[11],inactive
same,"parasite growth, % of DMSO control",[6],101%
NC(=O)c1cccc(N)c1,outcome,[17],inactive
same,outcome,[12],inactive
same,outcome,[13],inactive
same,outcome,[14],inactive
same,outcome,[15],inactive
same,outcome,[16],inactive
same,max response,[3],25.5% (inactive)
same,"parasite growth, % of DMSO control",[6],96.3%
CCc1cc(C(N)=S)ccn1,outcome,[7],inactive
same,Potency,[8],inactive
same,max response,[9],-5.32% (inactive) and -4.73% (inactive)
same,max response,[3],-11% (inactive)
same,max response,[10],6.59% (inactive) and -10.6% (inactive)
same,Potency,[11],inactive
same,"parasite growth, % of DMSO control",[6],4.85%
CCCCS(=N)(=O)CCC(N)C(=O)O (stereo not drawn),outcome,[17],inactive
same,outcome,[12],inactive
same,outcome,[13],inactive
same,outcome,[14],inactive
same,outcome,[15],inactive
same,outcome,[16],inactive
same,max response,[3],-16.7% (inactive)
same,remaining parasite growth % (stronger effect = lower value),[4],88.1%
same,"activity, percent of control",[5],31.7%
same,"remaining proliferation (% of control), lower = more inhibition",[18],88%
same,"parasite growth, % of DMSO control",[6],102%
CN(C)c1ccc(C(=C2C=CC(=[N+](C)C)C=C2)c2ccc(N(C)C)cc2)cc1,outcome,[7],inactive
same,Potency,[8],10.6 µM (active)
same,Potency,[9],25.1 µM (active) and 12.6 µM (active)
same,Potency,[3],7.08 µM (active)
same,Potency,[10],14.1 µM (active) and 11.2 µM (active)
same,Potency,[11],25.1 µM (active) and 35.5 µM (active)
same,"parasite growth, % of DMSO control",[6],2.71%
